Screens (PubChem)
JMJD2E inh = inhibitors of human JMJD2E histone demethylase; actives 1.6% (n = 230,000); Potency, µM (titrated, usually from 57.1 µM), for the others: at the highest dose activity change, negative = inhibition, usual class: inhibitors; B2RXH2; JMJD2E catalytic domain, FDH-coupled NADH fluorescence (FDH is formaldehyde dehydrogenase);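 note: 0% = wells with enzyme and -100% = buffer wells without enzyme; nearly all actives have a fitted effect of over 50% in size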
RECQ1 inh = inhibitors of human RECQ1 DNA helicase; P46063; actives 0.54% (n = 240,000); Potency, µM (series often up to 57.3 µM), for inactives: at the highest dose activity, negative = inhibition, hits mostly inhibitors; RECQ1 DNA unwinding, red fluorescence kinetic read; AID 2549;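 note: plate controls were vehicle for no effect and no enzyme for full effect; nearly all actives have a fitted effect of over 30% in size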
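RECQ1T1 50 nM; forked duplex (20 bp + 30-nt ss tails) 200 nM, ATP 2 mM final; pH 8.0, 2 mM MgCl2, 2.5 ug/ml poly(dI-dC); 15 min compound preincubation; discontinuous kinetic read over 2 h at RT.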
L3MBTL1 inh = inhibitors of human L3MBTL1; AlphaScreen L3MBTL1–H3K9me1 peptide binding; Q9Y468; Potency, µM (doses to about 57.1 µM), for inactives: top-dose activity, negative = inhibition, usual class: inhibitors; AID 485360; actives 0.66% (n = 230,000); note: nearly all actives have a fitted effect of over 60% in size
Target sequence (Q9Y468 whole entry, looked up): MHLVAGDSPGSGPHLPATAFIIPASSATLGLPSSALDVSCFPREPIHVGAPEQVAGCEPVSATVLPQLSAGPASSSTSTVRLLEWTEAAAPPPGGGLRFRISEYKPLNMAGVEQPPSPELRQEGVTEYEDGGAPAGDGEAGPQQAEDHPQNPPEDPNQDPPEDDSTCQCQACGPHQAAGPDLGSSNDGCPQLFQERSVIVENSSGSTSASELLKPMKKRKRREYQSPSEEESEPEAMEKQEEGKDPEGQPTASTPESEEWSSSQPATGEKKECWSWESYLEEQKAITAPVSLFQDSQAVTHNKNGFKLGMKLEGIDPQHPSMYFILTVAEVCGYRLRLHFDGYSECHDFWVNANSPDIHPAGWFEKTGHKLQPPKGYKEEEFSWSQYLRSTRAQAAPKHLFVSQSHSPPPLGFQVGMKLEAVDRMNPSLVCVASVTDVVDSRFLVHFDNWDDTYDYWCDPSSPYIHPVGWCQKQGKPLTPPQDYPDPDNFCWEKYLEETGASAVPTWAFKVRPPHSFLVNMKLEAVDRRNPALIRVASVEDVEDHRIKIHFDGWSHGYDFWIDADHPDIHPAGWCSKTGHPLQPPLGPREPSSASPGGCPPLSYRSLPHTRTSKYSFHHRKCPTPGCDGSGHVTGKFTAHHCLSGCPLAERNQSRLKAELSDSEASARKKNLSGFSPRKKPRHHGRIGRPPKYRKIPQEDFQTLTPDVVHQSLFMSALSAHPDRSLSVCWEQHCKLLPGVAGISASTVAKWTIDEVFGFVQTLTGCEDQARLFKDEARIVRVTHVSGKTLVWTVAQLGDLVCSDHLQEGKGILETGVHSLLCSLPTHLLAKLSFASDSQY
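L3MBTL1 50 nM + b-AHA-H3(1-15)K9me1 75 nM, 30 min RT; compound added, 30 min RT; streptavidin donor/Ni-chelate acceptor beads 10 ug/mL each final, 30 min RT dark; AlphaScreen read.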
RGS12 GoLoco inh = RGS12 GoLoco-Gai1 interaction inhibition; P63096; Gai1:RGS12 GoLoco peptide FP, rhodamine, 10 min; Potency, µM (doses to about 61.6 µM), inactives show top-dose activity, negative = inhibition, hits mostly inhibitors; actives 0.44% (n = 230,000); active = well fitted inhibition curve with a large enough effect, not every such curve was filed as active; inactive = no such curve, though single readings can be large or run the other way; note: nearly all actives have a fitted effect of over 30% in size
APE1 inh = blocks human APE1 abasic DNA cleavage; Potency, µM (highest dose often 65.8 µM), without a hit: at the top dose activity change, negative = inhibition, usual class: inhibitors; AID 2517; actives 0.35% (n = 350,000); recombinant APE1, TAMRA/BHQ-2 abasic DNA cleavage fluorescence;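 note: plate controls were vehicle for no effect and reference inhibitor for full effect; nearly all actives have a fitted effect of over 55% in size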
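Step 1: APE1 (0.75 nM) with compound, 15 min RT. Step 2: add 50 nM fluorophore/quencher THF duplex. Step 3: three fluorescence reads 60 s apart (525/598 nm); read 3 minus read 1 = reaction progress.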
BLM inh = Bloom syndrome helicase (human) inhibition | recombinant BLM DNA unwinding, fluorescence dequenching | Potency, µM (doses to about 56.1 µM), for inactives: top-dose activity change, negative = inhibition, usual class: inhibitors | actives 0.2% (n = 350,000);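 note: plate controls were vehicle for no effect and no enzyme for full effect; nearly all actives have a fitted effect of over 35% in size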
* = called active by the depositor; i = inactive; ? = inconclusive; . = not tested or not shown; ! = a repeat was not active; [ ] = dose if it differs, or a comment. The entries come from a sample that favours hits as a whole. Unless noted, calls come from the whole dose curve; as a rule, active = well fitted curve in the direction sought with a large enough effect; inconclusive = small, poorly fitted or top-dose-only effect, or another doubt; inactive = no such curve, though single readings can be large; an effect the other way counts as inactive or inconclusive. Unless noted, % is set by controls: 0 for no effect and ±100 for the full control effect; potency is the fitted concentration of half-maximal effect.

SMILES	JMJD2E inh	RECQ1 inh	L3MBTL1 inh	RGS12 GoLoco inh	APE1 inh	BLM inh
COc1ccc(Cl)cc1C(Nc1cccnc1)c1ccc2cccnc2c1O (stereo not drawn)	14µM*	-20%	-15%	-5%	-9%	-11%
Clc1cccc(Nc2nnc(-c3ccccc3)c3ccccc23)c1	11µM*	0%	.	1%	17%	0%
COC(=O)[C@@H]1C[C@H]1[C@@H](NC(=O)c1cc(C)nn1C)c1ccccc1	-6%	4%	.	-4%	-6%	0%
CCN(CC)S(=O)(=O)c1cc(NC(=O)COC(=O)c2ccc(NC(=O)CC#N)cc2)ccc1C	4µM*	?	.	23%	-8%	-12%
COC(=O)[C@@]1(Cc2ccc(OC)cc2)[C@H]2c3cc(C(=O)N(C)C)n(Cc4ccc(C)o4)c3C[C@H]2CN1C(=O)c1ccccc1	?	-14%	.	-27%	18%	-1%
CCn1c(SCC(=O)c2ccc3c(c2)Cc2ccccc2-3)nnc1-c1ccc(N)cc1	-6%	-3%	-2%	-4%	-2%	-5%
O=C(Nc1ccccc1)Nc1ncc([N+](=O)[O-])s1	-14%	-6%	-15%	4%	-6%	-8%
COC(=O)NC(c1cccs1)C(C(C)=O)C(=O)OC (stereo not drawn)	.	3%[11.5 µM]	.	.	?	2%[12.4 µM]
O=c1cc(-c2ccccc2O)oc2c(O)c(O)ccc12	11µM*	3.2µM*	.	-10%	3.5µM*	-30%
CCOC(=O)c1c(-n2cnnn2)sc2c1CCCC2	?	1%	1%	11%	-8%	-2%
CCN(CCO)c1ccc(NC(=S)Nc2cccc(S(=O)(=O)N(C)C)c2)cc1	?	40µM*	.	1%	?	-20%
Cc1ccc(NC(=O)CS(=O)(=O)c2nc(-c3ccc(C)cc3)cn2-c2ccc(C)cc2)cc1	.	.	.	.	.	-9%
CCCCC1=CC2=CC(=O)C(C)(OC(=O)c3cccs3)C(=O)C2=CO1 (stereo not drawn)	-7%	-18%	.	23%	-5%	-14%
CCCC(=O)NC(c1ccc(OC)cc1)c1ccc2cccnc2c1O (stereo not drawn)	22µM*	-20%	?	11%	11%	-7%
CN(C)CCCN1CCC2(CCC(C(C)(C)C)CC2)CC1	.	.	.	5%[14.2 µM]	.	.
COc1ccc(NC(=O)CSc2nnc(-c3cccc(S(=O)(=O)N4CCCC4)c3)n2-c2ccccc2)cc1	.	.	.	.	35%	.
CC1=C/C(=N\Nc2ccccc2[N+](=O)[O-])CC(C)(C)C1	0%	-4%	14µM*	0%	-9%	-7%
C[N+]1(C)CC[C@@H](OC(=O)[C@@](O)(c2ccccc2)C2CCCC2)C1	1%[25.5 µM]	-7%[25.9 µM]	.	5%[21.6 µM]	1%[21 µM]	-1%[21.4 µM]
N#Cc1cnn(-c2nc(SCc3ccccc3)nc3sc4c(c23)CCCC4)c1N	-4%	7.9µM*	4%	7%	-5%	-7%
CCCC(NC(=O)Cc1c(C)c2cc3c(C)c(C)oc3c(C)c2oc1=O)C(=O)N[C@@H](Cc1ccccc1)C(=O)O (stereo partly drawn)	.	.	.	.	21µM*	-11%
CSCC[C@H](NC(=O)[C@H](CC(C)C)NC(=O)CNC(=O)[C@H](Cc1ccccc1)NC(=O)[C@H](Cc1ccccc1)NC(=O)[C@H](CCC(N)=O)NC(=O)[C@H](CCC(N)=O)NC(=O)[C@@H]1CCCN1C(=O)[C@H](CCCCN)NC(=O)[C@@H]1CCCN1C(=O)[C@H](CCCN=C(N)N)NC(=O)CCCCC1SCC2NC(=O)NC21)C(N)=O (stereo partly drawn)	.	-11%	.	.	1%	1%
Cc1nc(N2CCCC2)c2c(C(=O)Nc3ccc(Br)cc3F)c(C)oc2n1	.	.	.	.	.	1%
CCc1nc2nc(C)cc(Nc3cc(Cl)ccc3OC)n2n1	.	.	.	.	.	1%
Cc1c(C(=O)O)sc2nc(/C=C/c3cccc(F)c3)[nH]c(=O)c12	.	.	.	.	?	-7%
CC(=O)c1sc(N/N=C\c2ccccc2O)nc1C	28µM*	-17%	9%	28%	-9%	-5%
